Experimental data published in PubChem BioAssay (NCI).
The panel holds about 83,000 compounds, 20% with a hit somewhere; the sample as a whole holds those more often.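 Growth was measured after 48 h exposure to one concentration of compound in 96-well plates. Values under 10 count as active.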 Unmarked numbers belong to inactive results. Calls of active or inactive are those of the source.

Test system: MDA-MB-231 breast
Assay: NCI-60 one-dose screen, 48 h (100 = growth as untreated, 0 = no growth, -100 = all killed)
Settings: 10 µM unless noted

In order of falling growth:
1. COc1cc(-c2nn(-c3ccc(Br)cc3)cc2C(=O)O)ccc1O  126%
2. COc1cc(C)c(C2C(C#N)=C(N)Oc3n[nH]c(-c4cccs4)c32)cc1C(C)C (stereo unspecified)  107%
3. O=C(CN1CCCCC1)Nc1ccc2oc(=O)ccc2c1  105%
4. CC/C=C\C[C@H](O)C/C=C1/C(=O)C=C[C@@]1(C)C/C=C\CCCC(=O)OC  104%
5. CC(C)CSc1nc(N)nc2c1ncn2C1OC(CO)C(O)C1O (stereo unspecified)  104%
6. N#Cc1nnn(-c2ccc(S(N)(=O)=O)cc2)c1NC(=O)CCl  102%
7. COc1ccc(C2C(C#N)=C(N)Oc3n[nH]c(-c4cccs4)c32)cc1I (stereo unspecified)  102%
8. CCOC(=O)C(C)(C#N)C1C=CCCC1 (stereo unspecified)  95.5%
9. COc1ccc2c(c1)CC/C(=C\c1cncc(Br)c1)C2=O  94.5%
10. COc1cc(-c2nn(-c3ccc(C(=O)O)cc3)cc2C(=O)O)ccc1O  93.3%
11. COc1cc(-c2nn(-c3ccc(C)cc3)cc2C(=O)O)ccc1O  91.7%
12. CCOC(=O)c1c(C(=O)OCC)c2cc(-c3ccn4c(C(=O)c5ccccc5)c(C(=O)OCC)c(C(=O)OCC)c4c3)ccn2c1C(=O)c1ccccc1  82.8%
13. CC(=O)c1cc2c(N)c(C(=O)Nc3cccc(F)c3C)sc2nc1C  82.1%
14. O=C(/C=C/c1ccc(C(F)(F)F)cc1)Nc1ccc(C=C2c3ccccc3C(=O)c3ccccc32)cc1  77.3%
15. O=C1/C(=C/c2ccc(OCCCOc3ccc(Cl)cc3)cc2)N=C2SCCCN12  77.3%
16. FC(F)(F)Oc1ccc2nc3nc4ccc[nH]c4cc3c2c1  74.2%
17. CC1C(/C=N/Nc2ccccc2)C(C#N)(C#N)C1(C#N)C#N (stereo unspecified)  70.1%
18. CCOC(=O)c1cc(C(=O)c2ccc(O)c(O)c2)n2ccc(-c3ccn4c(C(=O)c5ccc(O)c(O)c5)cc(C(=O)OCC)c4c3)cc12  52.6%
19. CCNC(=O)Oc1ccc(/C(=C(\C)c2ccc(Cl)cc2)c2ccc(OCCN3CCCCC3)cc2)cc1  51.8%
20. CCOc1ccc(C(C)=O)cc1NC(=O)c1cccc(-c2nnn(CC)n2)c1  47.9%
21. CCNC(=O)Oc1ccc(/C(=C(\C)c2ccc(Cl)cc2)c2ccc(OCCN(CC)CC)cc2)cc1  44.3%
22. CCc1nc(N)nc(N)c1C#CC(C)c1ccc(-c2ccncc2)cc1Cl (stereo unspecified)  43.3%
23. CC(C)(CCCN=C(N)Nc1ccc(Cl)cc1)c1ccc(F)cc1  41%
24. CC/C=C\C[C@H]1C/C=C2/C(=O)C=C[C@H]2C/C=C\CCCC(=O)O1  40.5%
25. COc1ccc(O)c(N=Nc2nccs2)c1  39.3%
26. COc1ccc(-c2nc(SCC(=O)Nc3ccc(C(=O)/C=C/c4ccc(Cl)cc4)cc3)[nH]c(=O)c2C#N)cc1  38.1%
27. CSc1ccc(-c2ccccc(=O)c2O)cc1  36.8%
28. CC(=O)O[C@H]1C(=O)[C@@]2(C)[C@H]([C@H](OC(=O)c3ccccc3)[C@]3(O)C[C@H](OC(=O)[C@H](OC(=O)CCC(=O)OC4CCC(S/N=C(N)/N=C(\N)N(C)C)CC4)[C@@H](NC(=O)c4ccccc4)c4ccccc4)C(C)=C1C3(C)C)[C@]1(OC(C)=O)CO[C@@H]1C[C@@H]2O (stereo partly specified)  22.8%
29. NCCNc1nc(Nc2ccc(-c3nc4ccccc4[nH]3)cc2)c2cn[nH]c2n1  18.8%
30. CC(=O)c1cc(C(=O)c2ccc3c(c2)Sc2ccccc2N3)n2ccccc12  17.9%
31. Cn1ccnc1C(=O)/C=C/c1ccc(CC(=O)Nc2ccccc2)cc1  12.6%

With `OCCN1CCN(c2nc(Nc3ccc(-c4nc5ccccc5[nH]4)cc3)c3cn[nH]c3n2)CC1` the growth was -77% (active).
In the case of `O=c1oc2c(C(F)(F)F)cccc2cc1-c1csc(Nc2ccc(OCCF)cc2)n1`, the growth is reported as 9.58% (active).
In the case of `C=C1C(=O)O[C@H]2[C@H]1CC/C(C=Nc1ccc(C(F)(F)F)cc1N)=C\CC[C@@]1(C)O[C@@H]21`, the growth is reported as -26.4% (active).
With `Clc1ccc2c(NCCNc3nc(N4CCCCC4)nc4ccccc34)ccnc2c1` the growth was -85% (active).
In the case of `Cc1cc(N[C@@H]2CCC[C@H](Nc3ccnc4cc(Cl)ccc34)C2)nc(N2CCCCCC2)n1`, the growth is reported as -85.8% (active).
For `Cc1cc(N2CCCC2)nc(NC2CCCC(Nc3ccnc4cc(Cl)ccc34)C2)n1` (stereo unspecified), the growth was -77% (active).
`COc1cccc2c1C(=O)c1c(O)c3c(c(O)c1C2=O)C[C@](O)(C(=O)CO)C[C@H]3O[C@@H]1C[C@@H](NC(=O)CCCCCN(C)C2(c3ccc(F)cc3)CC3CCC2C3)[C@H](O)[C@@H](C)O1` (stereo partly specified) was tested, and the growth was -77.1% (active).

Test system: RXF 393 renal
Assay: as above
Settings: 10 µM unless noted

In order of falling growth:
1. COc1cc(-c2nn(-c3ccc(C)cc3)cc2C(=O)O)ccc1O  125%
2. CC/C=C\C[C@H](O)C/C=C1/C(=O)C=C[C@@]1(C)C/C=C\CCCC(=O)OC  115%
3. O=C(CN1CCCCC1)Nc1ccc2oc(=O)ccc2c1  113%
4. O=C1/C(=C/c2ccc(OCCCOc3ccc(Cl)cc3)cc2)N=C2SCCCN12  110%
5. COc1cc(-c2nn(-c3ccc(Br)cc3)cc2C(=O)O)ccc1O  109%
6. N#Cc1nnn(-c2ccc(S(N)(=O)=O)cc2)c1NC(=O)CCl  109%
7. CC1C(/C=N/Nc2ccccc2)C(C#N)(C#N)C1(C#N)C#N (stereo unspecified)  105%
8. COc1cc(C)c(C2C(C#N)=C(N)Oc3n[nH]c(-c4cccs4)c32)cc1C(C)C (stereo unspecified)  99.5%
9. CCOC(=O)C(C)(C#N)C1C=CCCC1 (stereo unspecified)  98.8%
10. CC(C)CSc1nc(N)nc2c1ncn2C1OC(CO)C(O)C1O (stereo unspecified)  98.7%
11. COc1ccc2c(c1)CC/C(=C\c1cncc(Br)c1)C2=O  98.4%
12. COc1ccc(-c2nc(SCC(=O)Nc3ccc(C(=O)/C=C/c4ccc(Cl)cc4)cc3)[nH]c(=O)c2C#N)cc1  97.3%
13. CCOC(=O)c1c(C(=O)OCC)c2cc(-c3ccn4c(C(=O)c5ccccc5)c(C(=O)OCC)c(C(=O)OCC)c4c3)ccn2c1C(=O)c1ccccc1  96.7%
14. CC(=O)c1cc2c(N)c(C(=O)Nc3cccc(F)c3C)sc2nc1C  96.6%
15. COc1ccc(C2C(C#N)=C(N)Oc3n[nH]c(-c4cccs4)c32)cc1I (stereo unspecified)  93.9%
16. COc1cc(-c2nn(-c3ccc(C(=O)O)cc3)cc2C(=O)O)ccc1O  91.5%
17. CC(C)(CCCN=C(N)Nc1ccc(Cl)cc1)c1ccc(F)cc1  88.7%
18. COc1ccc(O)c(N=Nc2nccs2)c1  87.9%
19. CCOC(=O)c1cc(C(=O)c2ccc(O)c(O)c2)n2ccc(-c3ccn4c(C(=O)c5ccc(O)c(O)c5)cc(C(=O)OCC)c4c3)cc12  86.5%
20. FC(F)(F)Oc1ccc2nc3nc4ccc[nH]c4cc3c2c1  76.7%
21. O=C(/C=C/c1ccc(C(F)(F)F)cc1)Nc1ccc(C=C2c3ccccc3C(=O)c3ccccc32)cc1  68.4%
22. CCNC(=O)Oc1ccc(/C(=C(\C)c2ccc(Cl)cc2)c2ccc(OCCN3CCCCC3)cc2)cc1  49.1%
23. NCCNc1nc(Nc2ccc(-c3nc4ccccc4[nH]3)cc2)c2cn[nH]c2n1  43%
24. CSc1ccc(-c2ccccc(=O)c2O)cc1  39.3%
25. CC/C=C\C[C@H]1C/C=C2/C(=O)C=C[C@H]2C/C=C\CCCC(=O)O1  36.6%
26. CCc1nc(N)nc(N)c1C#CC(C)c1ccc(-c2ccncc2)cc1Cl (stereo unspecified)  32.9%
27. COc1cccc2c1C(=O)c1c(O)c3c(c(O)c1C2=O)C[C@](O)(C(=O)CO)C[C@H]3O[C@@H]1C[C@@H](NC(=O)CCCCCN(C)C2(c3ccc(F)cc3)CC3CCC2C3)[C@H](O)[C@@H](C)O1 (stereo partly specified)  31.6%
28. CCNC(=O)Oc1ccc(/C(=C(\C)c2ccc(Cl)cc2)c2ccc(OCCN(CC)CC)cc2)cc1  31.4%
29. O=c1oc2c(C(F)(F)F)cccc2cc1-c1csc(Nc2ccc(OCCF)cc2)n1  22.5%
30. Cn1ccnc1C(=O)/C=C/c1ccc(CC(=O)Nc2ccccc2)cc1  12.1%
31. CC(=O)O[C@H]1C(=O)[C@@]2(C)[C@H]([C@H](OC(=O)c3ccccc3)[C@]3(O)C[C@H](OC(=O)[C@H](OC(=O)CCC(=O)OC4CCC(S/N=C(N)/N=C(\N)N(C)C)CC4)[C@@H](NC(=O)c4ccccc4)c4ccccc4)C(C)=C1C3(C)C)[C@]1(OC(C)=O)CO[C@@H]1C[C@@H]2O (stereo partly specified)  10.6%

With `OCCN1CCN(c2nc(Nc3ccc(-c4nc5ccccc5[nH]4)cc3)c3cn[nH]c3n2)CC1` the growth was -93.6% (active).
With `C=C1C(=O)O[C@H]2[C@H]1CC/C(C=Nc1ccc(C(F)(F)F)cc1N)=C\CC[C@@]1(C)O[C@@H]21` the growth was -35.5% (active).
With `Clc1ccc2c(NCCNc3nc(N4CCCCC4)nc4ccccc34)ccnc2c1` the growth was -40.2% (active).
With `Cc1cc(N[C@@H]2CCC[C@H](Nc3ccnc4cc(Cl)ccc34)C2)nc(N2CCCCCC2)n1` the growth was -80.6% (active).
In the case of `CC(=O)c1cc(C(=O)c2ccc3c(c2)Sc2ccccc2N3)n2ccccc12`, the growth is reported as 7.01% (active).
`Cc1cc(N2CCCC2)nc(NC2CCCC(Nc3ccnc4cc(Cl)ccc34)C2)n1` (stereo unspecified) was tested, and the growth was -84.5% (active).
`CCOc1ccc(C(C)=O)cc1NC(=O)c1cccc(-c2nnn(CC)n2)c1` was tested, and the growth was -1.89% (active).
